Experimental data: PubChem BioAssay AID1159580 (chemical genetic matrix, 2015)
Several values for one entry are separate records, joined by “and”; a condition that tells them apart may be missing. Equal entries are not always repeated. The whole screen tested about 5,500 compounds, of which about 2,000 (36%) were called active. Another 18% or so got no clear call; they are omitted. Rule as the data show it: active = normalized growth mostly below about 0.91 (no sharp cut-off); inconclusive = no clear call, values can overlap the other calls; inactive = mostly above about 0.92. The list shows a part of the results.

Assay: chemical genetic growth profiling, strain panel (AID 1159580);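 also: tested at 20 µM; growth read once vehicle control cultures reached saturation at 30 °C; 1 = growth at the plate median or of vehicle wells; lower values mean less growth of the strain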
Details: S. cerevisiae deletion strains, growth OD

Measured: normalized growth

CC1(C)C2CC(=O)[C@]3(C)C(CC[C@@]4(C)[C@H](c5ccoc5)OC(=O)[C@H]5O[C@]543)[C@@]2(C)C(=O)C[C@H]1O (stereo not given in full)
inactive: locus YAL013W, strain DEP1, hits give low values 1.03 | locus YAL021C, strain ccr4, hits give low values 1.01 | locus YAL026C, strain drs2, hits give low values 1 | locus YAL030W, strain snc1, hits give low values 1.01 | locus YBL061C, strain skt5, hits give low values 1 | locus YBR009C, strain hhf1, hits give low values 0.992 | locus YBR021W, strain FUR4, hits give low values 0.995 | locus YBR023C, strain chs3, hits give low values 1.02 | locus YBR171W, strain sec66, hits give low values 1.01 | locus YBR229C, strain ROT2, hits give low values 1 | locus YBR231C, strain swc5, hits give low values 1 | locus YBR279W, strain paf1, hits give low values 1.01 | locus YCL011C, strain gbp2, hits give low values 1.02 | locus YCL016C, strain dcc1, hits give low values 1.01 | locus YCL029C, strain bik1, hits give low values 1.01 | locus YCL061C, strain MRC1, hits give low values 1 | locus YCL069W, strain vba3, hits give low values 1.01 | locus YCR088W, strain abp1, hits give low values 1.01 | locus YDL005C, strain med2, hits give low values 1 | locus YDL035C, strain GPR1, hits give low values 0.975 | locus YDL040C, strain nat1, hits give low values 1 | locus YDL074C, strain BRE1, hits give low values 1.03 | locus YDL101C, strain DUN1, hits give low values 1.03 | locus YDL185W, strain tfp1, hits give low values 1.02 | locus YDL192W, strain arf1, hits give low values 1.01 | locus YDR001C, strain nth1, hits give low values 1 | locus YDR069C, strain doa4, hits give low values 0.995 | locus YDR101C, strain arx1, hits give low values 1 | locus YDR137W, strain rgp1, hits give low values 1.06 | locus YDR150W, strain NUM1, hits give low values 1 | locus YDR159W, strain sac3, hits give low values 1.01 | locus YDR162C, strain NBP2, hits give low values 0.983 | locus YDR195W, strain ref2 0.977 | locus YDR297W, strain sur2, hits give low values 1.01 | locus YDR318W, strain mcm21, hits give low values 1.01 | locus YDR334W, strain swr1, hits give low values 1.01 | locus YDR335W, strain msn5, hits give low values 0.999 | locus YDR388W, hits give low values 1.01 | locus YDR392W, strain spt3, hits give low values 1.01 | locus YDR502C, strain sam2, hits give low values 1.02 | locus YEL003W, strain gim4, hits give low values 1.01 | locus YEL037C, strain rad23, hits give low values 1 | locus YEL061C, strain CIN8 (second series), hits give low values 0.996 | locus YEL061C, strain CIN8, hits give low values 1 | locus YER015W, strain faa2, hits give low values 0.995 | locus YER016W, strain bim1, hits give low values 1.01 | locus YER110C, hits give low values 1.02 | locus YER111C, strain swi4, hits give low values 1.01 | locus YER155C, strain BEM2 (second series), hits give low values 1.02 | locus YER155C, strain BEM2, hits give low values 1 | locus YER167W, strain BCK2, hits give low values 0.993 | locus YFR010W, strain ubp6, hits give low values 0.997 | locus YGL078C, strain dbp3, hits give low values 1.01 | locus YGL086W, strain mad1, hits give low values 1.01 | locus YGL167C, strain pmr1, hits give low values 1.01 | locus YGL173C, strain kem1, hits give low values 1.02 | locus YGL227W, strain vid30, hits give low values 1.01 | locus YGL240W, strain doc1, hits give low values 1.03 | locus YGL248W, strain PDE1, hits give low values 1.03 | locus YGL253W, strain hxk2, hits give low values 1 | locus YGR078C, strain PAC10, hits give low values 1.03 | locus YGR135W, strain pre9, hits give low values 1.01 | locus YGR252W, strain gcn5, hits give low values 0.993 | locus YHR013C, strain ard1, hits give low values 1.01 | locus YHR027C, strain rpn1, hits give low values 1.01 | locus YHR030C, strain SLT2, hits give low values 0.992 and 1.02 | locus YHR079C, strain IRE1 (second series), hits give low values 1.02 | locus YHR079C, strain IRE1, hits give low values 1.02 | locus YHR094C, strain hxt1, hits give low values 1.02 | locus YHR129C, strain ARP1, hits give low values 1.01 | locus YHR142W, strain chs7, hits give low values 0.999 | locus YHR200W, strain rpn10, hits give low values 1.01 | locus YIL066C, strain RNR3, hits give low values 0.979 | locus YIL073C, strain SPO22, hits give low values 1.03 | locus YIL125W, strain kgd1, hits give low values 1.01 | locus YIR030C, strain dcg1, hits give low values 1.02 | locus YJL092W, strain hpr5, hits give low values 1 | locus YJL095W, strain BCK1 (second series), hits give low values 1.01 | locus YJL095W, strain BCK1, hits give low values 1.06 and 1.03 | locus YJL115W, strain asf1, hits give low values 1 | locus YJL129C, strain trk1, hits give low values 1.03 | locus YJL134W, strain LCB3, hits give low values 0.999 | locus YJL154C, strain vps35, hits give low values 1 | locus YJL164C, strain tpk1, hits give low values 1 | locus YJL166W, strain qcr8, hits give low values 1.01 | locus YJL168C, strain set2, hits give low values 1.01 | locus YJL187C, strain SWE1 (second series), hits give low values 1.05 | locus YJR043C, strain POL32, hits give low values 0.963 | locus YJR066W, strain TOR1, hits give low values 0.956 | locus YJR075W, strain HOC1, hits give low values 1.03 | locus YKL009W, strain mrt4, hits give low values 1.03 | locus YKL068W, hits give low values 1.01 | locus YKL085W, strain MDH1 (second series), hits give low values 1 | locus YKL085W, strain MDH1, hits give low values 1 | locus YKL160W, strain elf1, hits give low values 1.01 | locus YKL190W, strain CNB1, hits give low values 1.01 | locus YKR001C, strain vps1, hits give low values 1.05 | locus YKR026C, strain gcn3, hits give low values 1 | locus YKR091W, strain srl3, hits give low values 1 | locus YLL001W, strain dnm1, hits give low values 1.01 | locus YLL026W, hits give low values 1.01 | locus YLL041C, strain sdh2, hits give low values 0.998 | locus YLR027C, strain aat2, hits give low values 1.01 | locus YLR039C, strain RIC1, hits give low values 1.02 | locus YLR058C, strain SHM2, hits give low values 1.02 | locus YLR102C, strain apc9, hits give low values 1.02 | locus YLR113W, strain HOG1, hits give low values 0.981 | locus YLR221C, strain rsa3, hits give low values 1 | locus YLR258W, strain gsy2, hits give low values 1.01 | locus YLR262C, strain YPT6 (second series), hits give low values 0.982 | locus YLR262C, strain YPT6, hits give low values 1 | locus YLR268W, strain sec22, hits give low values 1.02 | locus YLR320W, strain mms22, hits give low values 1.01 | locus YLR330W, strain CHS5, hits give low values 1 | locus YLR342W, strain FKS1 (second series), hits give low values 0.988 | locus YLR342W, strain FKS1, hits give low values 1.01 | locus YLR357W, strain rsc2, hits give low values 0.994 | locus YLR370C, strain arc18, hits give low values 0.996 | locus YLR371W, strain rom2, hits give low values 1.02 | locus YLR384C, strain iki3, hits give low values 1.01 | locus YLR418C, strain cdc73, hits give low values 1.03 | locus YML016C, strain PPZ1, hits give low values 0.997 | locus YML032C, strain rad52, hits give low values 1.01 | locus YML120C, strain ndi1, hits give low values 1.01 | locus YML124C, strain tub3, hits give low values 1.01 | locus YMR058W, strain fet3, hits give low values 1 | locus YMR078C, strain ctf18, hits give low values 1.02 | locus YMR125W, strain sto1, hits give low values 1.02 | locus YMR129W, hits give low values 1.02 | locus YMR205C, strain PFK2, hits give low values 1 | locus YMR223W, strain ubp8, hits give low values 1.01 | locus YMR231W, strain pep5, hits give low values 1.01 | locus YMR263W, strain SAP30, hits give low values 1.04 | locus YMR307W, strain GAS1, hits give low values 1.04 | locus YNL067W, strain RPL9B, hits give low values 1.05 | locus YNL071W, strain lat1, hits give low values 1 | locus YNL153C, strain GIM3, hits give low values 1.04 | locus YNL183C, strain NPR1, hits give low values 0.962 | locus YNL209W, strain ssb2, hits give low values 0.997 | locus YNL233W, strain BNI4, hits give low values 1.04 | locus YNL248C, strain rpa49, hits give low values 1.02 | locus YNL250W, strain rad50, hits give low values 1.02 | locus YNL271C, strain bni1, hits give low values 1.01 | locus YNL298W, strain CLA4, hits give low values 1.02 | locus YNL307C, strain MCK1, hits give low values 1.02 | locus YNL322C, strain KRE1 (second series), hits give low values 1.03 | locus YNR049C, strain mso1, hits give low values 0.995 | locus YNR052C, strain pop2, hits give low values 1.02 | locus YOL012C, strain htz1 2.06 | locus YOL147C, strain pex11, hits give low values 1.02 | locus YOR001W, strain rrp6, hits give low values 0.995 | locus YOR061W, strain CKA2, hits give low values 0.999 | locus YOR069W, strain VPS5, hits give low values 1.01 | locus YOR070C, strain gyp1, hits give low values 1.01 | locus YOR080W, strain dia2, hits give low values 0.997 | locus YOR083W, strain WHI5, hits give low values 1.01 | locus YOR106W, strain vam3, hits give low values 1 | locus YOR136W, strain idh2, hits give low values 1.03 | locus YOR144C, strain elg1, hits give low values 1.01 | locus YOR184W, strain ser1, hits give low values 1.01 | locus YOR231W, strain MKK1, hits give low values 1.02 | locus YOR265W, strain rbl2, hits give low values 0.99 | locus YOR270C, strain vph1, hits give low values 0.948 | locus YOR290C, strain snf2, hits give low values 1.01 | locus YOR316C, strain cot1, hits give low values 1.01 | locus YPL051W, strain arl3, hits give low values 1.01 | locus YPL078C, strain atp4, hits give low values 1.01 | locus YPL106C, strain sse1, hits give low values 1.01 | locus YPL240C, strain hsp82, hits give low values 1.02 | locus YPL256C, strain CLN2, hits give low values 1.01 | locus YPR119W, strain clb2, hits give low values 1.01 | locus YPR141C, strain kar3, hits give low values 1.01 | locus YPR163C, strain tif3, hits give low values 1.01 | locus YPR167C, strain met16, hits give low values 1.01 | strain wtn01, hits give low values 1.02
